According to PubChem BioAssay AID493208 (National Center for Advancing Translational Sciences (NCATS), 2011):
Among all 44,000 compounds or so, about 340 (0.77%) were called active. Another 5% or so got no clear call; they are omitted. The sample holds actives, similar compounds and a random draw of the others, so the mix is not that of the screen. Unmarked numbers belong to inactive results. The call rests on the fitted dose curve; in most records, active means well fitted inhibition curve with a large enough effect; inconclusive means small, poorly fitted or top-dose-only effect; inactive means flat fitted curve, though single readings scatter.

test: Acumen qHTS Assay for Inhibitors of the mTORC1 Signaling Pathway in MEF (Tsc2-/-, p53-/-) Cells: Sytravon; settings: phospho-rpS6 immunofluorescence/PI, 24 h; series mostly up to 38.3 µM; activity change, negative = inhibition: at the top concentration; further: nearly all actives have a fitted effect of over 50% in size
From the text: NIH Molecular Libraries Probe Production Centers Network [MLPCN] NIH Chemical Genomics Center [NCGC] MLPCN Grant: NS059428-01 Assay Submitter (PI): Blenis, John; Hoffman, Greg; Harvard University NCGC Assay Overview: The mammalian target of rapamycin (mTOR) is an intracellular serine/threonine kinase Aberrant regulation of mTOR signaling plays a causative role in a number of human diseases, including cancer, benign tumors such as lymphangioleiomyomatosis (LAM) and Tuberous Sclerosis Complex (TSC), and metabolic diseases such as diabetes and obesity. This project aims to identify inhibitors of ribosomal protein S6 (rpS6) phosphorylation. The phosphorylation of rpS6 is a key event downstream of mTOR activation. The assay uses a phospho-specific antibody of phospho-rpS6 to detect inhibitors of mTOR activation. Mutations in the Tsc1 and Tsc2 genes are the underlying genetic lesions responsible for TSC, causing constitutive activation of the mTORC1 pathway and leading to profound effects on cell metabolism. Aberrant metabolism in cancer has recently received significant attention as a target to develop therapeutic agents in the treatment of cancer.1 As Tsc2-/- cells have lost the ability to respond to energy and growth factor deprivation, these cells are unable to properly down regulate cellular biosynthetic processes in response to metabolic stress, and are thus extremely sensitive to glucose deprivation-induced death.2 A central goal of this project is to explore the unique cell survival and metabolic properties of cells with Tsc1 or Tsc2 by screening for compounds that selectively target the Tsc2-/- MEFs by screening both Tsc2-/- and WT MEF cell lines. We hope to better understand these aspects of TSC physiology in order to exploit them for therapeutic benefit.
NCGC Acumen Assay Protocol Summary: For quantitative high throughput analysis of mTORC1 signaling, we developed a cell-based assay for immuno-fluorescence based detection of rpS6 phosphorylation on the Acumen Explorer that will be used a platform for the primary small molecule screen. Mouse embryonic fibroblasts (MEFs) are cultured in 1536-well plates using DMEM + 10% FBS. Twenty-four hrs after plating, test compounds (solubilized in DMSO) are delivered and incubated with the cells for 24 hrs at 37 degree Celsius. Following the incubation, media with compound is aspirated and the cells are fixed in 4% paraformaldehyde (PFA) containing PBS + 0.2% TX-100. Next, PFA is aspirated, cells are washed two times with PBS plus 0.2% TX-100 and the cells are blocked for 1 hr at room temperature (blocking buffer: LiCOR Blocking Buffer plus 0.2% TX-100). […] Cells are washed two times with PBS plus 0.2% TX-100, and stained with 10 uM propidium iodide (PI) for 20-25 minutes for cell number measurement (1:500 dilution of Hoescht staining is also added for IN Cell imaging). The plates are scanned on the Acumen Explorer laser scanning instrument (TTP Labtech) using the 488nm laser for simultaneous excitation of the Alexa-488 and PI. […] The normalized phospho-S6 staining is calculated as the ratio of the integrated Alexa 488 intensity divided by the integrated PI intensity for the single concentration rapamycin control (7.5 nM) and DMSO columns. […] Inhibition of the pathway is defined based on the normalized phospho-S6 intensity in rapamycin treated cells. Active cells are defined as those with a normalized phospho-S6 staining above this threshold, and each treatment is reported as the % positive cells in the well, where thresholds are defined by selecting wells with the highest and lowest signal and differentiating between the % non-active and % active populations. In addition to the pathway specific phospho-S6 endpoint, the number of PI stained cells from the Acumen is recorded as a measure of cell viability. The primary screen was performed with a MEF cell line in a defined genetic background, Tsc2-/-, p53-/- cell line stably transfected with an empty vector control (Tsc2-/- MEF).
Potency means the concentration at half of the fitted maximal effect.

SMILES	activity change, negative = inhibition [%]	Potency
COc1ccc(OCCn2cc(C(=O)C3CCCCC3)c3ccccc32)cc1	0.18	
Cc1ccc(S(=O)(=O)c2nc(-c3ccco3)oc2SCC(=O)Nc2ccc(F)cc2)cc1	-0.694	
COC(=O)c1cc(NC(=O)c2cnc(SC)nc2-c2ccccc2)cc(C(=O)OC)c1	-1.13	
Cc1ccc(CNC(=O)CSc2c3c(nc4cc(Cl)ccc24)CCCC3)cc1	-6.2	
CCCCS(=O)(=O)c1oc(-c2cccs2)nc1S(=O)(=O)c1ccccc1		0.414 µM (active)
CCOC(=O)c1nc(Nc2ccc(C(=O)OC)cc2)c2ccccc2n1	-14.8	
O=C1CN(C(=O)Nc2ccccc2C(F)(F)F)C(c2ccccc2)c2c(sc3c2CCCC3)N1 (stereo not drawn)	4.23	
Cc1nc2ccn(Cc3cccs3)c(=O)c2cc1C(=O)NCc1ccc(Cl)cc1	-5.14	
COc1cc(Nc2nc(-c3ccc(OC)c(OC)c3)nc3ccccc23)cc(OC)c1		16.5 µM (active)
CC1CCCCN1CCCNC(=O)Cn1ncc2c([nH]c3ccccc32)c1=O (stereo not drawn)	-1.23	
CCCN1C(=O)C(O)(CC(=O)c2ccc(CC)cc2)c2cc(Br)ccc21 (stereo not drawn)		4.65 µM (active)
Cn1nnnc1SCCCNCc1ccc(Cl)cc1	-9.59	
CCOc1ccc(CCNC(=O)c2ccc3c(c2)sc2nc(-c4ccc(F)cc4)cn23)cc1OCC	-3.54	
CCOc1cccc(CC(=O)N2CCc3c([nH]c4ccccc34)C2c2ccc(OC)cc2)c1OCC (stereo not drawn)	9.34	
O=C(/C=C/c1cn(CC(O)CN2CCc3ccccc32)c2ccccc12)c1ccc(Br)cc1 (stereo not drawn)	-17.5	
COc1ccc(N2CCN(c3cc(C)nc4nncn34)CC2)cc1	-1.3	
Cc1cccc(CNC(=O)c2cnc3sc(N4CCCCC4)nn3c2=O)c1	8.89	
CCCn1ccc2c(OCC(=O)NCc3ccc(F)cc3)cccc2c1=O	-1.85	
CCc1ccc(C2CC(=O)c3c([nH]c(C(=O)OCc4ccc(C)cc4)c3C)C2)cc1 (stereo not drawn)	-16.6	
Cc1ccc(Cn2c(=O)n(-c3ccc(C)cc3)c(=O)c3c2c2cc(C)ccc2n3C)cc1	-1.48	
CC(C)S(=O)(=O)c1oc(-c2ccc(F)cc2)nc1S(=O)(=O)c1ccc(F)cc1		0.521 µM (active)
Cc1cc(NC(=O)CC(C)C)cc(-c2nc3ncccc3o2)c1O	1.54	
Cc1ccc(S(=O)(=O)c2cn(Cc3ccccc3)c3cc(N4CCCC4)c(F)cc3c2=O)c(C)c1	-7.49	
CCOc1ccc(N(Cc2ccccc2)C(=O)c2nc(SCC)ncc2Cl)cc1	-13	

SMILES	activity change, negative = inhibition [%]	Potency
CCOc1ccc(N(Cc2ccccc2)C(=O)c2nc(S(C)(=O)=O)ncc2Cl)cc1		0.736 µM (active)
CCN(C(=O)CSc1nnc(C)n2c1cc1occc12)c1ccccc1	-2.15	
Cc1ccc(-c2nnc(Nc3cccc(Br)c3)c3ccccc23)cc1S(=O)(=O)NCC1CCCO1 (stereo not drawn)	-0.426	
O=C(CCS(=O)(=O)c1ccccc1)N(Cc1cccnc1)c1nc2c(F)cccc2s1		3.69 µM (active)
O=C(CC(NCc1cccnc1)C(=O)O)Nc1ccc(O)cc1 (stereo not drawn)		14.7 µM (active)
Cc1ccc(Cn2c(C)c3cnn(CC(=O)NCc4ccccc4)c(=O)c3c2C)cc1	-12.7	
O=C(Nc1ccccc1Cl)N1CCC(CN2CCCCC2)CC1	-6.23	
CCSc1ncc(Cl)c(C(=O)Nc2cc(C)ccc2C)n1	5.83	
CCN1CCN(c2cc(C)c3cc(NC(=O)c4cc(Cl)ccc4OC)ccc3n2)CC1		2.61 µM (active)
CCOC(=O)c1ccc(NC(=O)c2c(NCc3cccs3)sc3c2CCCC3)cc1	-12.1	
COC(=O)c1cnn(-c2ccc(C(=O)Nc3ccc(OC(F)(F)F)cc3)cc2)c1N	-1.33	
CCOc1ccc(-n2nc3ccc(NC(=O)c4ccc(OC)c(Cl)c4)cc3n2)cc1	2.46	
CCOc1ccc(C2CC(=O)c3c([nH]c(C(=O)OCc4ccccc4)c3C)C2)cc1 (stereo not drawn)		4.14 µM (active)
Cc1ccc(S(=O)(=O)c2nnn3c2nc(N2CCN(c4ccccc4F)CC2)c2cc(Cl)ccc23)cc1C	-0.0789	
Cc1nn2c(=O)cc(COC(=O)c3cccc(NC(=O)COc4ccccc4Cl)c3)nc2s1	0	
Clc1ccc(CSc2nncn3c2cc2occc23)cc1	0.254	
COc1cc(OC)cc(-c2nc3nc(C)c(CCC(=O)Nc4ccccc4)c(C)n3n2)c1	2.09	
Cn1c(=O)oc2cc(S(=O)(=O)CCC(=O)NCCc3ccc(Cl)cc3)ccc21	-10.6	
N#C/C(=C\c1ccccc1F)c1nc2ccccc2c(=O)[nH]1	7.42	
COc1ccc(NC(=O)c2ccc3nc(C(C)C)oc3c2)cc1OC	-14.4	
Cc1ccc2nc(/C(C#N)=C/c3ccc(-c4ccc(C(=O)OC(C)C)cc4)o3)[nH]c2c1	-18.9	
CCN(CCCNC(=O)c1cc2c(=O)n(CC)c3ccccc3c2s1)Cc1ccccc1		18.5 µM (active)
Cc1ccc(NC(=O)c2cc3cc(C)ccc3n2C)cc1	-1.67	
CCCCOC(=O)CSc1ncnc2sc3c(c12)CCC(C)C3 (stereo not drawn)	-0.119	
